# Source: PubChem BioAssay (Tox21)
# A number with no mark means an inactive call. The source made the active and inactive calls. Calls come from the whole dose curve; as a rule, active = well fitted curve in the direction sought with a large enough effect in the repeat runs; inconclusive = weak or mixed curves; inactive = flat fitted curve, though single readings scatter.
# Assay: qHTS assay to test for compound auto fluorescence at 590 nm (red) in HepG2 cell free culture (AID 720684)
# Conditions: cell-free medium autofluorescence, red 540/590 nm; series mostly up to 91.3 µM
# Excerpt: U.S. Tox21 Program National Center for Advancing Translational Sciences [NCATS] NIH Chemical Genomics Center [NCGC] U.S. Environmental Protection Agency [EPA] National Institutes of Environmental Health Sciences [NIEHS] National Toxicology Program [NTP] U.S. Food and Drug Administration [FDA] Tox21 Assay Overview: Compound auto fluorescence often interferes with screening of the compound library against various biological targets and signaling pathways. Some of these compounds may have fluorophoric properties. Such properties may interfere with the assay outputs resulting in false positives and/or negatives. To decrease such complications and ensure the compound activities are relevant in terms of biological response, the Tox21 10K compound library was screened for auto fluorescence. From the fluorophores used as reporter signals in our screening assays, the auto fluorescence equivalencies of compounds against three fluorophores have been evaluated: Triamterene, Fluorescein and Rose Bengal sodium for blue, green and red fluorescence, respectively. The fluorescence intensities were measured using Excitation/Emission wavelengths at 405/460nm, 485/535nm and 540/590nm for blue, green and red labels, respectively. This assay includes the red fluorescence data.
# Tox21 Assay Protocol Summary: 5 uL of culture medium (MEM containing 10% FBS) per well was dispensed into black wall/clear bottom 1536-well plates using a Multidrop Combi Dispenser (ThermoFisher Scientific, Waltham, MA). After 23 nL compound or DMSO vehicle was transferred into assay plate by a pintool work station (Kalypsys, San Diego, CA), fluorescence intensities in the assay plates were measured by an Envision (PerkinElmer, Shelton, CT) plate reader using three labels for measuring blue, green and red fluorescence at […] 460, 535 and 590nm respectively.
# % is set by controls: 0 for no effect and ±100 for the full control effect.
Compound,outcome,"fluorescence, % of Rose Bengal"
CCCCCCCCSCC,inactive,
ClCCCl,inactive,
CNS(=O)(=O)CCc1ccc2[nH]cc(C3CCN(C)CC3)c2c1,inactive,
O=C(OCC1(COC(=O)c2cccnc2)CCCC(COC(=O)c2cccnc2)(COC(=O)c2cccnc2)C1O)c1cccnc1,inactive,
Nc1ccc([N+](=O)[O-])c(N)c1,inactive,
CN(C)C(=O)CNC(=O)Cc1ccccc1,inactive,
O=S(O)(O)=S,,-0.0109% [at 3.72 µM]
Oc1cn2c(n1)Nc1ccc(Cl)c(Cl)c1C2,inactive,
CCOC(=O)/C=C/c1ccccc1,inactive,
CC(C)=O,inactive,
C=C(C)C(=O)OCCNC(C)(C)C,inactive,
CC(=O)NCc1c(I)c(NC(C)=O)c(I)c(C(=O)O)c1I,inactive,
CC1(C)S[C@@H]2[C@H](N=CN3CCCCCC3)C(=O)N2[C@H]1C(=O)O,inactive,
CCCCCCCCCCl,inactive,
C[C@H](CCC(=O)O)[C@H]1CC[C@H]2[C@@H]3C(=O)C[C@@H]4CC(=O)CC[C@]4(C)[C@H]3CC(=O)[C@]12C,inactive,
O=C(O)Cc1ccc(Cl)cc1Cl,inactive,
O=C(OCc1ccccc1)C(=O)OCc1ccccc1,inactive,
CCOc1cc([N+](=O)[O-])c(OCC)cc1N1CCOCC1,inactive,
O=P(O)(O)OP(=O)(O)O,inactive,
O=C(NCC(O)CO)c1c(I)c(C(=O)NCC(O)CO)c(I)c(N(CCO)C(=O)CO)c1I (stereo not given),,0.343% [at 18.6 µM]

Compound,outcome,"fluorescence, % of Rose Bengal"
C=C(C)C(=O)OCc1ccccc1,inactive,
COc1cc(NS(=O)(=O)c2ccc(N)cc2)nc(OC)n1,,0.441% [at 18.6 µM]
NCCS,inactive,
NCCN1CCOCC1,inactive,
CCCCCOC(=O)CCC,inactive,
CN=C(NC#N)Nc1ccc(C2=NNC(=O)CC2C)cc1 (stereo not given),inactive,
C[C@@H]1O[C@@H](O[C@@H]2[C@@H](O)[C@H](OCCc3ccc(O)c(O)c3)O[C@H](CO[C@@H]3O[C@H](CO)[C@@H](O)[C@H](O)[C@H]3O)[C@H]2OC(=O)/C=C/c2ccc(O)c(O)c2)[C@H](O)[C@H](O)[C@H]1O,inactive,
COc1cc(C(=S)N2CCOCC2)cc(OC)c1OC,inactive,
CC(C)=CCOC(=O)c1ccccc1,inactive,
Cc1ccccc1OCC(O)CO (stereo not given),inactive,
CCCC(=O)C(C)=O,inactive,
CCCCC(CC)COCCO (stereo not given),inactive,
CCCC/C=C\CCCCCCCCCC=O,inactive,
COC(=O)CCCCCCCC(=O)OC,inactive,
COc1ccc(OC)c(Cl)c1,inactive,
COC(=O)CCc1ccc(OCC(O)CNC(C)C)cc1 (stereo not given),inactive,
O=C1c2ccccc2C(=O)C1c1ccccc1,,-0.261% [at 18.6 µM]
CO[C@@H]1[C@@H](OC(N)=O)[C@@H](O)[C@H](Oc2ccc3c(O)c(NC(=O)c4ccc(O)c(CC=C(C)C)c4)c(=O)oc3c2C)OC1(C)C,,0.235% [at 18.6 µM]
BrCc1cccc(Oc2ccccc2)c1,inactive,
OCCN(CCO)c1cccc(Cl)c1,inactive,
